Results published in the supplement of paper PMC6555819.

Assays:
Test in all cases: PBM binding z-score (relative to random genomic background probes); higher = stronger binding; sequences stand for … in GC…GCGATTGACAGCGTAGAATGAAGG
[1] = test system: FXR:RXRa (NR concentration 270 nM, RXRa partner concentration 90 nM)
Outline: (§1)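 Random background probes are the reference for binding z-scores. These scores derive from regression-normalized fluorescence on custom Agilent 4×180K protein-binding microarrays incubated 1 h with ligand-free nuclear receptor dimers. Binding was detected with antibodies against each partner (one per run).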

[2] = test system: LXRa:RXRa (NR concentration 270 nM, RXRa partner concentration 90 nM)
Outline: as §1

[3] = test system: LXRa homodimer (NR concentration 270 nM)
Outline: as §1

[4] = test system: LXRb:RXRa (NR concentration 270 nM, RXRa partner concentration 90 nM)
Outline: as §1

[5] = test system: LXRb homodimer (NR concentration 270 nM)
Outline: as §1

[6] = test system: PPARa:RXRa (NR concentration 270 nM, RXRa partner concentration 90 nM)
Outline: as §1

[7] = test system: PPARg:RXRa (NR concentration 180 nM, RXRa partner concentration 90 nM)
Outline: as §1

[8] = test system: PPARg:RXRa 270nM:90nM, anti-RXR (NR concentration 270 nM, RXRa partner concentration 90 nM)
Outline: as §1

[9] = test system: PPARg:RXRa 30nM:10nM, anti-RXR (NR concentration 30 nM, RXRa partner concentration 10 nM)
Outline: as §1

[10] = test system: PPARg:RXRa 90nM:30nM, anti-RXR (NR concentration 90 nM, RXRa partner concentration 30 nM)
Outline: as §1

[11] = test system: PPARg:RXRa DBDmut IVT, anti-RXR (DBD mutation: RXRa K156A/R161A, NR concentration 270 nM, RXRa partner concentration 90 nM)
Outline: as §1

[12] = test system: PPARg:RXRa IVT, anti-PPARg (NR concentration 270 nM, RXRa partner concentration 90 nM)
Outline: as §1

[13] = test system: PPARg DBDmut:RXRa IVT, anti-PPARg (DBD mutation: PPARg1 K132A/R137A, NR concentration 270 nM, RXRa partner concentration 90 nM)
Outline: as §1

[14] = test system: PPARg DBDmut IVT, anti-PPARg (DBD mutation: PPARg1 K132A/R137A, NR concentration 270 nM)
Outline: as §1

[15] = test system: PPARg homodimer (NR concentration 180 nM)
Outline: as §1

[16] = test system: PXR:RXRa (NR concentration 270 nM, RXRa partner concentration 90 nM)
Outline: as §1

[17] = test system: PXR homodimer (NR concentration 270 nM)
Outline: as §1

[18] = test system: RARa:RXR (NR concentration 270 nM, RXRa partner concentration 90 nM)
Outline: as §1

[19] = test system: RARa homodimer (NR concentration 270 nM)
Outline: as §1

[20] = test system: RARb:RXRa (NR concentration 270 nM, RXRa partner concentration 90 nM)
Outline: as §1

Sequence | PBM binding z-score [1] | PBM binding z-score [2] | PBM binding z-score [3] | PBM binding z-score [4] | PBM binding z-score [5] | PBM binding z-score [6] | PBM binding z-score [7] | PBM binding z-score [8] | PBM binding z-score [9] | PBM binding z-score [10] | PBM binding z-score [11] | PBM binding z-score [12] | PBM binding z-score [13] | PBM binding z-score [14] | PBM binding z-score [15] | PBM binding z-score [16] | PBM binding z-score [17] | PBM binding z-score [18] | PBM binding z-score [19] | PBM binding z-score [20]
TCCTATAGGTAAACAGGTGAAAGTCCGTAAGTTA | 0.613 | 0.51 | 0.24 | 0.845 | -0.235 | 2.07 | 1.63 | 2.96 | 3.27 | 3.17 | 3.29 | 3.06 | 0.2 | 0.663 | 0.672 | 0.638 | 0.0288 | 0.69 | 0.325 | 0.692
CCGACTGGGGCAAAGGTAACCATACTCAGTACGA | 0.167 | 0.164 | -0.55 | 0.446 | -1.32 | 4.5 | 8.83 | 7.71 | 7.84 | 8.13 | 4.95 | 5.05 | -0.085 | -0.917 | 0.706 | 0.067 | -0.401 | 1.14 | -0.0329 | 0.906
GCTATTAGTTGAAAGGCCAACCGAATGATTCTCG | 0.0459 | 0.417 | 0.216 | 0.305 | -0.435 | 1.3 | 1.43 | 3.21 | 1.27 | 2.6 | 0.47 | 0.355 | 0.179 | -0.242 | 0.874 | 0.178 | -0.082 | 0.627 | 0.368 | 1.56
CAGACAGGGTCAGCTAGGCCAGAGTAGGGACGGC | 4.38 | 2.22 | -0.426 | 1.75 | -0.493 | 4.34 | 2.66 | 2.47 | 0.42 | 1.51 | 0.343 | 1.7 | -0.372 | -0.169 | 1.26 | 1.72 | -0.203 | 2.83 | -0.174 | 3.84
CCTACCAGGCCAATCTGGGTCACTCAAGGCTTGA | 1.15 | 1.52 | 0.0755 | 1.01 | -0.051 | 2.92 | 2.3 | 2.4 | -0.0148 | 1.57 | 3.85 | 5.15 | -0.114 | -1.08 | 1.37 | 1.39 | 0.0886 | 1.66 | 0.203 | 1.71
ATCGAAAGGTCGAATGTGAGTATACCCACCCGAA | 4.89 | 4.01 | 0.69 | 3.19 | 1.37 | 4.5 | 2.9 | 3.02 | 1.25 | 1.97 | 0.065 | 1.47 | 1.15 | 0.649 | 1.56 | 2.5 | 0.558 | 2.9 | 0.346 | 3.72
CCTACTGGCCCAAAGGTCATTGATTCCAATGCTC | 4.8 | 5.12 | 4.37 | 4.8 | 1.23 | 5.27 | 7.37 | 7.17 | 5.9 | 7.85 | 0.578 | 3.61 | -0.204 | -0.16 | 2.07 | 5 | 0.894 | 4.8 | 1.12 | 4.44
CCGACTGGGGCAAGGTTAGCATAACGCACAGCCA | -0.312 | -0.11 | -0.322 | -0.208 | -1.24 | 1.23 | 2.6 | 3.06 | 0.844 | 2.39 | 2.73 | 2.99 | -1.11 | -0.288 | 0.409 | -0.179 | -0.316 | -0.0446 | -0.606 | 1.22
CCCGAAAGGTCGTGCTCAGGTGAGTATACCAAAC | 5.73 | 4.05 | 0.438 | 3.37 | 0.415 | 4.94 | 2.94 | 3.87 | 0.899 | 2.53 | 0.981 | 1.75 | 0.719 | 0.627 | 2.37 | 3.19 | 0.159 | 4.35 | 0.613 | 4.01
TCTTGTAGACCAACAGGAGGTTAAGAAAGATCGA | -0.287 | 1.22 | 0.0855 | 0.717 | -0.453 | 1.15 | 0.068 | 1.3 | 2.69 | 1.81 | 1.42 | 0.757 | -0.365 | 0.137 | -0.0799 | 0.757 | 0.175 | 0.783 | -0.189 | 0.416
CCAGACAGGAGAAAGGTAACTCAGTCTGGTACGC | -0.00582 | -0.0922 | -0.373 | -0.0883 | -0.51 | 0.347 | 0.817 | 1.46 | 0.169 | 0.958 | 0.0518 | -0.161 | -0.761 | -0.621 | 0.229 | -0.00799 | 0.153 | 0.168 | 0.262 | 0.234
TAACCTAGGTCATTGGGCCAGTATAGTACGCATC | 5.13 | 4.92 | 2.81 | 3.43 | 0.934 | 4.54 | 4.87 | 4.88 | 1.89 | 3.88 | 4.7 | 5.03 | 1.2 | 0.368 | 1.68 | 2.09 | 0.379 | 2.92 | 0.714 | 3.88
CCTAGTAGGCCAATCTGGGTCACTCAAGGCTTGA | 0.701 | 1.69 | -0.399 | 1.2 | -0.38 | 3.58 | 3.41 | 3.08 | 0.257 | 2.26 | 6.2 | 6.35 | 0.0197 | -0.994 | 0.502 | 1.07 | -0.356 | 1.39 | -0.858 | 1.78
TCATATAGTTAAAGGTGAAAGTCGAACGATATGA | 0.692 | 1.27 | -0.183 | 1.25 | 0.00404 | 2.69 | 2.49 | 3.41 | 3.96 | 3.79 | 1.5 | 1.85 | 0.7 | 1.07 | 1.1 | 0.912 | -0.26 | 1.47 | 0.716 | 2.05
CCTAGTTGGTTAGGAGGTCACACACCGGATATGA | 3.07 | 3.38 | 2.02 | 3.21 | 0.635 | 4.02 | 2.54 | 3.3 | 1.25 | 2.81 | 1.46 | 3.63 | 0.832 | 1.05 | 4.26 | 4.03 | 1.84 | 4.45 | 1.79 | 3.42
